Experimental data published in the supplement of paper PMC9262897, “Low-cost anti-mycobacterial drug discovery using engineered E. coli” (Nature Communications, 2022).
Where a name gives a salt, the structure may show the parent alone. ± gives the standard deviation of the averaged measurements.

Assays:
Assay in all cases: growth (OD600 after 10 h); higher = more growth (less inhibition)
[1] = system: E. coli TESEC Alr+ wild-type control; conditions: compound 0.1 mM; raw OD600 reference: median of DMSO wells 0.241, cell-free background 0.041
Method: (§1)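 TESEC Mtb Alr E. coli, or the Alr+ wild-type control, in 384-well plates with Prestwick library compounds at 0.1 mM and 1% DMSO, across arabinose induction levels of 1E3 to 1E7 nM. Growth is read as OD600 after 10 h at 37 °C in triplicate biological replicates.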

[2] = system: E. coli TESEC Mtb Alr; conditions: compound 0.1 mM
Method: as §1

[3] = system: E. coli TESEC Mtb Asd; conditions: compound 0.1 mM
Method: (§2)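 TESEC E. coli strains in which the native enzyme is deleted and replaced by arabinose-inducible Mtb Asd, DapB, CysH or TrpD, each grown in its selective medium. Strains were screened against the Prestwick library at 0.1 mM and 1% DMSO in 384-well format at low and high arabinose induction. Growth is read as OD600 after 10 h in triplicate.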

[4] = system: E. coli TESEC Mtb DapB; conditions: compound 0.1 mM
Method: as §2

[5] = system: E. coli TESEC Alr+ wild-type control; conditions: compound 0.1 mM; raw OD600 reference: median of DMSO wells 0.49, cell-free background 0.052
Method: (§3)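 TESEC Mtb Alr E. coli (ΔaraC ΔtolC ΔentC Δalr ΔdadX, arabinose-inducible Mtb Alr) or the Alr+ wild-type control strain, grown in defined M9-fructose medium without D-alanine in 96-well plates with Prestwick library compounds at 0.1 mM and 1% DMSO. Low Alr induction is 0.1 µM arabinose and high induction is 10 mM arabinose.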

[6] = system: E. coli TESEC Mtb Alr; conditions: compound 0.1 mM; remark: listed apart in the source
Method: as §3

[7] = arabinose 1000 nM, raw OD600 reference: median of DMSO wells 0.294, cell-free background 0.041
[8] = arabinose 10000 nM, raw OD600 reference: median of DMSO wells 0.264, cell-free background 0.041
[9] = arabinose 100000 nM, raw OD600 reference: median of DMSO wells 0.201, cell-free background 0.041
[10] = arabinose 1000000 nM, raw OD600 reference: median of DMSO wells 0.193, cell-free background 0.041
[11] = arabinose 10000000 nM, raw OD600 reference: median of DMSO wells 0.146, cell-free background 0.041
[12] = arabinose induction (level): High, raw OD600 reference: median of DMSO wells 0.331, cell-free background 0.041
[13] = arabinose induction (level): Low, raw OD600 reference: median of DMSO wells 0.417, cell-free background 0.041
[14] = arabinose induction (level): High, raw OD600 reference: median of DMSO wells […], cell-free background 0.041
[15] = arabinose induction (level): Low, raw OD600 reference: median of DMSO wells 0.227, cell-free background 0.041
[16] = arabinose 100 nM, raw OD600 reference: median of DMSO wells 0.413, cell-free background 0.052
[17] = arabinose 10000000 nM, raw OD600 reference: median of DMSO wells […], cell-free background 0.052

Row | SMILES | growth [1] | growth [2, 7] | growth [2, 8] | growth [2, 9] | growth [2, 10] | growth [2, 11] | growth [3, 12] | growth [3, 13] | growth [4, 14] | growth [4, 15] | growth [5] | growth [6, 16] | growth [6, 17]
1 | CC1(C)O[C@@H]2C[C@H]3[C@@H]4CCC5=CC(=O)C=C[C@]5(C)[C@H]4[C@@H](O)C[C@]3(C)[C@]2(C(=O)CO)O1 [Desonide] | 0.185 ± 0.0048 | 0.252 ± 0.0091 | 0.254 ± 0.011 | 0.172 ± 0.014 | 0.15 ± 0.005 | 0.144 ± 0.0029 | 0.208 ± 0.0068 | 0.378 ± 0.065 | 0.181 ± 0.005 | 0.248 ± 0.034 | 0.496 ± 0.062 | 0.414 ± 0.011 | 0.302 ± 0.019
2 | NC(N)=Nc1nc(CSCC/C(N)=N/S(N)(=O)=O)cs1 [Famotidine] | 0.248 ± 0.0073 | 0.298 ± 0.013 | 0.273 ± 0.014 | 0.203 ± 0.03 | 0.187 ± 0.0063 | 0.151 ± 0.011 | 0.348 ± 0.074 | 0.436 ± 0.038 | 0.206 ± 0.043 | 0.203 ± 0.025 | 0.465 ± 0.058 | 0.413 ± 0.0053 | 0.328 ± 0.014
3 | CN[C@@H]1[C@H](O[C@H]2[C@H](O[C@H]3[C@H](O)[C@@H](O)[C@H](N=C(N)N)[C@@H](O)[C@@H]3N=C(N)N)O[C@@H](C)[C@]2(O)C=O)O[C@@H](CO)[C@H](O)[C@H]1O [Streptomycin sulfate] | 0.04117 ± 5.8e-05 | 0.04617 ± 0.00029 | 0.0396 ± 0.00055 | 0.04577 ± 0.00042 | 0.03957 ± 0.00025 | 0.0731 ± 0.0022 | 0.0611 ± 0.0021 | 0.0528 ± 0.00084 | 0.108 ± 0.048 | 0.0695 ± 0.0084 | 0.0543 ± 0.00036 | 0.0665 ± 0.0098 | 0.05093 ± 0.00012
4 | CO[C@H]1/C=C/O[C@@]2(C)Oc3c(C)c(O)c4c(O)c(c(/C=N/N5CCN(C)CC5)c(O)c4c3C2=O)NC(=O)/C(C)=C\C=C\[C@H](C)[C@H](O)[C@@H](C)[C@@H](O)[C@@H](C)[C@H](OC(C)=O)[C@@H]1C [Rifampicin] | 0.0429 ± 0.0015 | 0.0442 ± 0.003 | 0.04117 ± 0.00021 | 0.0444 ± 0.0018 | 0.04127 ± 0.00012 | 0.043 ± 0.0014 | 0.0643 ± 0.011 | 0.0572 ± 0.0093 | 0.106 ± 0.094 | 0.0504 ± 0.00072 | 0.05337 ± 0.00042 | 0.0557 ± 0.00079 | 0.0524 ± 0.00092
5 | C[C@H](N)[C@H](O)c1cccc(O)c1 [Metaraminol bitartrate] | 0.245 ± 0.015 | 0.278 ± 0.0096 | 0.267 ± 0.0062 | 0.186 ± 0.013 | 0.185 ± 0.0027 | 0.153 ± 0.018 | 0.333 ± 0.062 | 0.415 ± 0.029 | 0.208 ± 0.014 | 0.23 ± 0.024 | 0.573 ± 0.076 | 0.426 ± 0.0087 | 0.356 ± 0.0097
6 | CN(C)c1nc(N(C)C)nc(N(C)C)n1 [Altretamine] | 0.251 ± 0.0091 | 0.315 ± 0.018 | 0.254 ± 0.0079 | 0.209 ± 0.0047 | 0.176 ± 0.008 | 0.163 ± 0.009 | 0.475 ± 0.017 | 0.436 ± 0.037 | 0.217 ± 0.015 | 0.267 ± 0.019 | 0.618 ± 0.023 | 0.404 ± 0.017 | 0.317 ± 0.02
7 | C[C@H](Cc1cc2c(c(C(N)=O)c1)N(CCCO)CC2)NCCOc1ccccc1OCC(F)(F)F [Silodosin] | 0.1773 ± 0.001 | 0.251 ± 0.0074 | 0.273 ± 0.0053 | 0.171 ± 0.019 | 0.158 ± 0.015 | 0.14 ± 0.0083 | 0.302 ± 0.092 | 0.474 ± 0.012 | 0.201 ± 0.02 | 0.206 ± 0.033 | 0.442 ± 0.056 | 0.407 ± 0.011 | 0.329 ± 0.018
8 | Nc1ccc(/N=N/c2ccccc2)c(N)n1 [Phenazopyridine hydrochloride] | 0.152 ± 0.0064 | 0.172 ± 0.0075 | 0.251 ± 0.0051 | 0.144 ± 0.0084 | 0.184 ± 0.0075 | 0.16 ± 0.009 | 0.255 ± 0.039 | 0.22 ± 0.016 | 0.196 ± 0.01 | 0.189 ± 0.022 | 0.405 ± 0.014 | 0.414 ± 0.0063 | 0.301 ± 0.021
9 | C1N2CN3CN1CN(C2)C3 [Methenamine] | 0.245 ± 0.011 | 0.287 ± 0.0055 | 0.275 ± 0.0029 | 0.198 ± 0.025 | 0.226 ± 0.0064 | 0.14 ± 0.0044 | 0.345 ± 0.048 | 0.33 ± 0.051 | 0.204 ± 0.0098 | 0.218 ± 0.035 | 0.59 ± 0.14 | 0.41 ± 0.01 | 0.376 ± 0.0071
10 | CN(CCOc1ccc(CC2SC(=O)NC2=O)cc1)c1ccccn1 (centres undefined) [Rosiglitazone Hydrochloride] | 0.142 ± 0.0027 | 0.177 ± 0.0057 | 0.168 ± 0.011 | 0.177 ± 0.0028 | 0.0847 ± 0.0029 | 0.112 ± 0.0041 | 0.184 ± 0.026 | 0.19 ± 0.023 | 0.177 ± 0.015 | 0.215 ± 0.028 | 0.327 ± 0.0092 | 0.266 ± 0.021 | 0.1 ± 0.016
11 | CN(C)c1ccc(O)c2c1C[C@H]1C[C@H]3[C@H](N(C)C)C(=O)C(C(N)=O)=C(O)[C@@]3(O)C(=O)C1=C2O [Minocycline hydrochloride] | 0.0402 ± 0.00064 | 0.0422 ± 0.00083 | 0.0402 ± 0.00026 | 0.0426 ± 0.00055 | 0.0397 ± 0.00075 | 0.0426 ± 0.00067 | 0.06847 ± 0.00055 | 0.0692 ± 0.0029 | 0.0606 ± 0.01 | 0.0519 ± 0.0019 | 0.0527 ± 0.00085 | 0.0623 ± 0.0026 | 0.0637 ± 0.0055
12 | COc1cc(NS(=O)(=O)c2ccc(N)cc2)nc(OC)n1 [Sulfadimethoxine] | 0.2298 ± 0.0014 | 0.264 ± 0.011 | 0.177 ± 0.01 | 0.2126 ± 0.0014 | 0.106 ± 0.0049 | 0.139 ± 0.0065 | 0.266 ± 0.0084 | 0.403 ± 0.025 | 0.192 ± 0.0042 | 0.213 ± 0.015 | 0.46 ± 0.053 | 0.425 ± 0.0055 | 0.332 ± 0.031
13 | CCn1cc(C(=O)O)c(=O)c2cc(F)c(N3CCNCC3)cc21 [Norfloxacin] | 0.04437 ± 0.00025 | 0.0427 ± 0.00078 | 0.0398 ± 0.00098 | 0.0437 ± 0.00036 | 0.0398 ± 0.0006 | 0.0437 ± 0.00035 | 0.0546 ± 0.0041 | 0.0626 ± 0.0092 | 0.0581 ± 0.00065 | 0.0745 ± 0.015 | 0.0524 ± 0.0022 | 0.0551 ± 0.002 | 0.05117 ± 0.00047
